# Measurements reported in PubChem BioAssay AID504333 (National Center for Advancing Translational Sciences (NCATS), 2011).
# Hit rate of the full screen: of about 360,000 compounds, about 16,000 (4.4%) were called active. A call without a number means that no potency is given here. Not shown: some 9% with an inconclusive outcome. Calls follow the shape of the dose curve; as a rule, active = well fitted inhibition curve with a large enough effect; inconclusive = small, poorly fitted or top-dose-only effect; inactive = no such curve, though single readings can be large or run the other way. Many of the other results were omitted from the sample, so actives are more common in it than they were.
# Target: Bromodomain adjacent to zinc finger domain protein 2B (Homo sapiens) (UniProt Q9UIF8)
# Sequence (Q9UIF8 whole entry, looked up, the tested form may be a part): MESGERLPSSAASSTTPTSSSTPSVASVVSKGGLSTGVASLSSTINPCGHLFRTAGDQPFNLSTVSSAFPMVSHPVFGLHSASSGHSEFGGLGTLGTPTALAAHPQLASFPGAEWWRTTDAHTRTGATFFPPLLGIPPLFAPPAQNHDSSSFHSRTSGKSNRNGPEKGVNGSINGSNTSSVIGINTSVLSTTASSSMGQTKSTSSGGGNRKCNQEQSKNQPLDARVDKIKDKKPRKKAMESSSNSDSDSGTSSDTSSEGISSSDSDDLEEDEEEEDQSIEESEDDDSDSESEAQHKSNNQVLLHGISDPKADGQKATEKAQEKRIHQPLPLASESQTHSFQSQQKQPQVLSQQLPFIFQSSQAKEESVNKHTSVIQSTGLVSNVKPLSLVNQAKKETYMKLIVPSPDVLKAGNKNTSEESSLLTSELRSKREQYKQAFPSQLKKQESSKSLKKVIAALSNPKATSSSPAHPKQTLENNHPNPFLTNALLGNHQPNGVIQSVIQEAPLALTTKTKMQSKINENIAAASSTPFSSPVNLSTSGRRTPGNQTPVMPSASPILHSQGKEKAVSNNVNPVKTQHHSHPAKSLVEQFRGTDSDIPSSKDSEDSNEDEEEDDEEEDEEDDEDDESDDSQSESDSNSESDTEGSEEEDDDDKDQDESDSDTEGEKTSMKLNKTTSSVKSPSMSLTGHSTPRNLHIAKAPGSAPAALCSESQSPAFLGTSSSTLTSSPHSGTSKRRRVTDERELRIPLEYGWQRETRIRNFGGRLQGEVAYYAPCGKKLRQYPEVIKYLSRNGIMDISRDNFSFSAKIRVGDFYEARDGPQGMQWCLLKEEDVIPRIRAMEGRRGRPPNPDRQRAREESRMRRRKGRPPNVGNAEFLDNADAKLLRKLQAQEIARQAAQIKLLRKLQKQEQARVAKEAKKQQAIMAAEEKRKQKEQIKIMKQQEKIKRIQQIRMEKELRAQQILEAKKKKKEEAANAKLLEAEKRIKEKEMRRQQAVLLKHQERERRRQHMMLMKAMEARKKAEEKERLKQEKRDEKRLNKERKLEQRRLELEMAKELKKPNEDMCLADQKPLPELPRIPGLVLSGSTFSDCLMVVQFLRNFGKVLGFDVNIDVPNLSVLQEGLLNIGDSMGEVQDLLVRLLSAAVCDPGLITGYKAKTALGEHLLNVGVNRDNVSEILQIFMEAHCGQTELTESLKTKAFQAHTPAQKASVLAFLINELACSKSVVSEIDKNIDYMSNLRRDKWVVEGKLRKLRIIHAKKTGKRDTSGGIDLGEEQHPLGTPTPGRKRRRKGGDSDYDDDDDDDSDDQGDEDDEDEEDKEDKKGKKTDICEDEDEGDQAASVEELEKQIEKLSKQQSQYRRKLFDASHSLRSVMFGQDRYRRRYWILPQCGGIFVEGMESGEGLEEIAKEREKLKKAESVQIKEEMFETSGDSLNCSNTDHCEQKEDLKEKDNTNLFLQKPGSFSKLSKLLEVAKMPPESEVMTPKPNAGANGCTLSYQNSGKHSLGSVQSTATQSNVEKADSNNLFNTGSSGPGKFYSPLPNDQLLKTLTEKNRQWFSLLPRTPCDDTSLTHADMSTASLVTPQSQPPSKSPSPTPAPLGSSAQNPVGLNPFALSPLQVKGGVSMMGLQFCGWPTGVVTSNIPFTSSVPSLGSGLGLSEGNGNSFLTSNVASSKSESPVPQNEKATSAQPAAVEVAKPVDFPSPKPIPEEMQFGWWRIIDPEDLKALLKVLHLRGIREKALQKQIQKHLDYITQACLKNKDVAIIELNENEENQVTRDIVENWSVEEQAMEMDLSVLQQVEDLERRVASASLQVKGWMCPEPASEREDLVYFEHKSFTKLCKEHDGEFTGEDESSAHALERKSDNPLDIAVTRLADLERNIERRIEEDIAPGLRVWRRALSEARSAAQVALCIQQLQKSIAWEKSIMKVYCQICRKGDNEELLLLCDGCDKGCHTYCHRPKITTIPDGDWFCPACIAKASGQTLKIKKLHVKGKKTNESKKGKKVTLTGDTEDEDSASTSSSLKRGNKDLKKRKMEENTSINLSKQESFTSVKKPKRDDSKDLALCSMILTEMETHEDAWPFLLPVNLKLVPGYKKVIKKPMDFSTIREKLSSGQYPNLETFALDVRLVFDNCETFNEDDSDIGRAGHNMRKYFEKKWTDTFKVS
# Assay: qHTS Assay for Inhibitors of BAZ2B; also: nearly all actives have a fitted effect of over 60% in size
# Conditions: AlphaScreen BAZ2B-H3K14Ac peptide displacement; series mostly up to 114 µM
# How it was run: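 Compounds, titrated to a top concentration of 110 uM, were incubated 30 min at room temperature with preformed BAZ2B/acetyl-K14 H3 peptide complex (50 nM each). Proximity signal was measured by AlphaScreen after 20 min with beads.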
# Potency is read from the fitted curve at half-maximal effect.
row,Structure (SMILES),Potency
1,OC(C#CCN1CCOCC1)(c1ccccc1)C1CCCCC1 (stereo not drawn),inactive
2,COc1cc(/C=C(\C#N)c2nc3c(s2)CC(C)CC3)ccc1O (stereo not drawn),50.1 µM (active)
3,COc1cccc(N2CC(C(=O)Nc3c(C)cccc3C)CC2=O)c1 (stereo not drawn),inactive
4,COc1ccc2c(c1)Cc1sc(NC(=O)c3ccccc3Br)nc1-2,inactive
5,CC(C)(C)OC(=O)NCCCCCNC(=O)c1nc[nH]c1C(=O)NCc1ccccc1,inactive
6,CCc1c(C)nc(N2CCN(Cc3ccccc3)CC2)[nH]c1=O,inactive
7,CCOC(=O)c1cc(-c2ccccc2)n(CCC(=O)Nc2ccccc2CC)c1C,inactive
8,CCc1cccc(NC(=O)c2cnc(N3CCOCC3)c3ccccc23)c1,inactive
9,CC(=O)c1nn(-c2ccc(OC(F)(F)F)cc2)nc1Nc1ccccc1,inactive
10,O=[N+]([O-])c1ccccc1OCCCCN1CCCCC1,inactive
11,COc1ccc(C)cc1Nc1nc(C)nc2c1oc1ccccc12,inactive
12,Cc1cccc(-n2cnc(C(=O)NNC(=S)Nc3ccccc3)c2)n1,22.4 µM (active)
13,COc1ccc(-c2oc3ncn(Cc4ccco4)c(=N)c3c2-c2ccc(OC)cc2)cc1,28.2 µM (active)
14,Cc1c(Cl)cnc(NC(=O)COC(=O)c2ccc(S(=O)(=O)NCc3ccco3)cc2)c1Cl,50.1 µM (active)
15,CCC(=O)Nc1ccccc1-c1nc2ccccc2n(CC(=O)Nc2ccc(C)c(C)c2)c1=O,inactive
16,COc1ccc(OCc2ccc(-c3nc4ccccc4c(=O)n3N)o2)cc1,inactive
17,CCc1nnc(NS(=O)(=O)c2ccc(NC(=S)NC(=O)/C=C/c3cccs3)cc2)s1,50.1 µM (active)
18,O=C(C1CCCN(S(=O)(=O)c2cccc3nonc23)C1)N1CCN(c2ccccc2F)CC1 (stereo not drawn),inactive
19,CCN(CCCNC(=O)c1cc2cc3cc(OC)ccc3nc2s1)c1ccccc1,inactive
20,Cc1n[nH]c(=O)n1-c1ccc(Oc2ccccc2)cc1,inactive
21,COc1ccc(-c2nnc(SCC(=O)NC3CCCCC3)o2)cc1OC,inactive
22,O=C(Nc1ncc([N+](=O)[O-])s1)C1COc2ccccc2O1 (stereo not drawn),inactive
23,COC(=O)/C(NC(C)=O)=C(\C)c1ccc(Cl)cc1,inactive

row,Structure (SMILES),Potency
1,COC(=O)c1ccc(NC(=O)c2cnn(-c3ccc(Cl)cc3)c2C2CCN(C(=O)OC(C)(C)C)CC2)cc1,inactive
2,Cc1cccc(CC(=O)Nc2cccc(-c3cn4cccnc4n3)c2)c1,inactive
3,CC(=O)c1c(C)n(-c2ccc(N(C)C)cc2)c2ccc(OCC(N)=O)cc12,50.1 µM (active)
4,COc1ccc(NC(=O)COCc2cc(-c3ccco3)on2)cc1,inactive
5,N#Cc1ccccc1CN1C(=O)S/C(=C/c2cccn2-c2cccc(C(=O)O)c2)C1=O,25.1 µM (active)
6,CCCCN=C1C([N+](=O)[O-])=CC=C2C1=NC1(CCCCC1)N2O,2.24 µM (active)
7,CCCC(=O)OCC(=O)Nc1cc(Cl)ccc1[N+](=O)[O-],39.8 µM (active)
8,O=C(CNC(=O)C1COc2ccccc2O1)N/N=C/c1cc(Br)c(O)c(Br)c1 (stereo not drawn),inactive
9,Cc1cccc(COc2ccccc2/C=N/Nc2ccc([N+](=O)[O-])cc2)c1,inactive
10,COc1ccc(C)cc1NC(=O)COCc1cc(-c2cccs2)on1,inactive
11,Cc1ccc(NC(=O)CCCn2c(=O)c3cccn3c3ccccc32)cc1Cl,50.1 µM (active)
12,O=C(c1cccs1)c1cn(CCOc2ccc(Cl)cc2)c2ccccc12,inactive
13,CN(CC(=O)Nc1cccc(C(F)(F)F)c1)S(=O)(=O)c1cccs1,inactive
14,Oc1ccccc1N1CCN(C(=S)NCc2ccccc2)CC1,inactive
15,O=C(c1ccc(C(F)(F)F)cc1)N1CCC(c2nc(-c3ccc(S(=O)(=O)N4CCCC4)cc3)no2)CC1,inactive
16,CCCC1CCC(=NNC(=S)NCCc2ccccc2)CC1 (stereo not drawn),10 µM (active)
17,CC(C)c1ccc(NC(=O)c2ccc(Cn3nc(N4CCN(c5ccccc5)CC4)ccc3=O)o2)cc1,39.8 µM (active)
18,CCOc1ccc(/C=C2\SC(=S)N(NC(=O)c3ccncc3)C2=O)cc1OC,inactive
19,CCCCCC(=O)Nc1ccc(S(=O)(=O)Nc2ccc(Cl)nn2)cc1,inactive
20,O=C(NCc1ccc(F)cc1)c1ccc(Cn2c(SCc3ccc(F)cc3)nc3cccnc32)cc1,inactive
21,C[C@]1(C(=O)NCCc2c[nH]c3ccccc23)C=C[C@@H](Cc2ccccc2)N1C(=O)c1ccccc1,79.4 µM (active)
22,CCOc1ccc2[nH]c(C(=O)N/N=C/c3cccc(OC)c3OC)cc2c1,inactive
23,Cc1cccc(NC(=O)CSc2nnc(CNC(=O)c3cccc(C)c3)n2-c2ccccc2)c1,inactive

row,Structure (SMILES),Potency
1,CCn1c(SCc2cccc(C(=O)O)c2)nnc1-c1ccc(Cl)cc1,inactive
2,CCC(=O)Nc1c(C(=O)N2CCN(c3ccc(F)cc3)CC2)oc2ccccc12,inactive
3,O=C(NCCc1ccccc1)c1cnc2sc(N3CCCC3)nn2c1=O,inactive
4,CCc1ccc(OCC2c3cc(OC)c(OC)cc3CCN2C(C)=O)cc1 (stereo not drawn),inactive
5,Cc1ccc(S(=O)(=O)c2cn(Cc3ccccc3)c3cc(N4CCCC4)c(F)cc3c2=O)c(C)c1,inactive
6,COCn1c(COc2ccccc2)nc2ccccc21,inactive
7,Cc1ccc(S(=O)(=O)N(CC(=O)Nc2ccc(Cl)cc2Cl)c2ccccc2C)cc1,inactive
8,S=C(Nc1cccc(Cl)c1)Nc1ccc2c(c1)OCCO2,inactive
9,COc1ccc(-c2nc(SCC(=O)N3CCCC3)n[nH]2)cc1,inactive
10,COc1ccc(Cl)cc1NC(=O)CCS(=O)(=O)c1cc2c(cc1C)NC(=O)CO2,inactive
11,Cc1cc(NC(=O)CSc2nnc(Nc3ccccc3F)s2)no1,inactive
12,Fc1ccc(Nc2nc(SCc3ccccc3Cl)nc3ccccc23)cc1,inactive
13,COc1ccc(-c2nnc(SCC(=O)Nc3ccc(C(C)C)cc3)nc2-c2ccc(OC)c(OC)c2)cc1OC,inactive
14,COC(=O)CC1Oc2ccccc2-n2cc(-c3ccccc3)nc21 (stereo not drawn),inactive
15,O=C(CS(=O)(=O)c1cccc2nsnc12)N1CCN(c2cccc(Cl)c2)CC1,inactive
16,CCCCN(CC)CCCNC(=O)Cn1ncc2c([nH]c3ccc(C)cc32)c1=O,inactive
17,Cn1c(SCc2ccc(F)cc2)nnc1-c1ccncc1,inactive
18,CCCCN1C(=O)/C(=C2/C=CC=CN2C)SC1=S,44.7 µM (active)
19,CC1(C)N=C(SCc2ccccc2Cl)c2ccccc2N1,inactive
20,Cc1ccc(OCCCC(=O)N2CCOCC2)c(C)c1,inactive
21,Cc1ccc(NC(=O)CCC(=O)N/N=C/c2ccco2)c(C)c1,inactive
22,Cc1cc([N+](=O)[O-])ccc1NC1CCCC1,inactive
